Source: PubChem (several laboratories)
An excerpt weighted towards active compounds, which were near 3% of everything screened.
FBA Mtb inh = inhibits M. tuberculosis FBA enzyme; AID 588726; inhibition, % at 1 µM; purified M. tuberculosis FBA, fluorescence read-out; hit rate 2.3% among 360,000;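 also: 0% = vehicle and 100% = reference inhibitor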
Rv3671c inh = Rv3671c (M. tuberculosis) protease inhibition. inhibition, % at 5.96 µM. hit rate 0.048% among 320,000; in the data active = inhibition above about 38%;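 also: extracellular domain of Rv3671c used as enzyme; 0% = enzyme with DMSO and 100% = no enzyme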
Target sequence (P9WHR9 whole entry, looked up, the tested form may be a part): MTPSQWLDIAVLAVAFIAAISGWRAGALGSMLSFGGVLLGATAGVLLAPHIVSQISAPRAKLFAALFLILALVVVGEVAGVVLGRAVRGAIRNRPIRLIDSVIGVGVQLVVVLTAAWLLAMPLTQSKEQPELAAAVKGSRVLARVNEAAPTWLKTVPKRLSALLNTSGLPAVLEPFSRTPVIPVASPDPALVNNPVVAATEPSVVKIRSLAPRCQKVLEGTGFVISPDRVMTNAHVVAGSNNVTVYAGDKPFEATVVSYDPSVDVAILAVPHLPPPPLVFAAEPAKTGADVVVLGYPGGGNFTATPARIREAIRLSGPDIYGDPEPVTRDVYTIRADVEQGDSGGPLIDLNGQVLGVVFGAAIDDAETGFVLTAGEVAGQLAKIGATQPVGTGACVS
BioA inh = inhibitors of Mycobacterium tuberculosis BioA enzyme | purified M. tuberculosis BioA enzyme, plate reader | inhibition, % at 9.99 µM | hit rate 0.096% among 360,000; in the data active = inhibition above about 40%
GDH-TPI counter-1 = counter-screen for M. tuberculosis FBA inhibitors: GDH-TPI coupled enzymes; GDH-TPI coupled enzyme counterscreen, NADH absorbance; inhibition, % at 4.8 µM; hit rate 1.2% among 360,000; in the data active = inhibition above about 30%;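 also: 0% = DMSO wells and 100% = wells lacking the enzyme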
FadD28 binding = blocks FadD28 binding to the bisubstrate probe; fluorescence polarization; inhibition, % at 12.5 µM; hit rate 0.22% among 360,000; in the data active = inhibition above about 8.5%, passing the limit was not always enough
Mtb FBA confirm = Mtb FBA inhibition, confirmed | shares compounds with FBA Mtb inh | purified M. tuberculosis FBA, fluorescence read-out | inhibition, % at 1 µM | hit rate 78% among 5,600;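 also: 0% = vehicle wells and 100% = reference inhibitor wells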
GDH-TPI counter-2 = inhibits GDH-TPI coupling enzymes, flagging Mtb FBA hits. hit rate 81% among 5,600. AID 652141. GDH-TPI coupled enzyme counterscreen, fluorescence. inhibition, % at 1 µM. shares compounds with FBA Mtb inh; in the data active = inhibition above about 10%
Starred values were filed as active, the others as inactive; u = inconclusive; x = no result given; + = active, no number. Rule as the data show it, unless noted: active = inhibition above about 27%; inactive = the rest.

SMILES	FBA Mtb inh	Rv3671c inh	BioA inh	GDH-TPI counter-1	FadD28 binding	Mtb FBA confirm	GDH-TPI counter-2
COc1ccccc1-c1ccc2c(c1)O[C@H](CN(C)C(=O)c1ccccc1)[C@H](C)CN([C@@H](C)CO)S2(=O)=O	x	x	9.2	x	x	x	x
Cc1ccc(-n2nc(C)c(NC(=O)COC(=O)c3ccccc3NCCO)c2C)cc1	67.6*	-2.8	x	15.8	-0.5	79.6*	64.8*
COCCCNc1ncnc2c1sc1nc(-c3ccco3)c3c(c12)CC(C)(C)OC3	38.6*	6.5	x	38.8*	-7.8	98.3*	94.5*
COc1ccccc1-n1c(C)c(C(=O)O)c2cc(OC)c3ccccc3c21	27.1*	-6.1	0.4	1.4	u	87.3*	81.8*
Nc1ccc[n+](Cc2ccccn2)c1	60.7*	-0.6	-0.2	5.8	-2.6	1.4	-1.7
O=C(C[C@H]1CC[C@H]2[C@@H](COC[C@@H](O)CN2S(=O)(=O)c2ccccc2F)O1)N1CCC(Cc2ccccc2)CC1	x	x	-0.3	x	x	x	x
CO[C@@H]1CN(C)C(=O)c2cc(NC(=O)c3ccccc3)ccc2OC[C@H](C)N(C)C[C@H]1C	x	x	0.3	x	x	x	x
O=C(OCC(=O)N(Cc1ccccc1)Cc1ccccc1)c1ccccc1NCCO	95.2*	-7.6	x	9.3	-3.5	4.5	-2.4
Oc1ccc(C=Nc2cccc3ccccc23)c(O)c1	61.5*	-7.0	-0.1	9.2	-2.7	131.8*	122.1*
Cc1noc(C)c1S(=O)(=O)Nc1ccc2c(c1)C(=O)N([C@@H](C)CO)C[C@@H](C)[C@H](CN(C)Cc1ccncc1)OCCCC[C@@H](C)O2	x	x	-1.1	x	x	x	x
Cc1nnsc1-c1nc2ccccc2[nH]1	81.3*	9.1	1.4	12.9	-0.2	16.8	3.2
CO[C@@H]1CN(C)C(=O)c2cc(NC(C)=O)ccc2OC[C@@H](C)N(C(=O)Cc2cccnc2)C[C@H]1C	x	x	6.2	x	x	x	x
Cc1ccc2c(c1)=NC(=O)/C(=C/c1c(O)[nH]c(=O)[nH]c1=O)C=2	34.8*	-23.2	-0.5	1.3	-4.6	94.6*	65.1*
CCOC(=O)CC(=O)CSc1nc2c(cc1C#N)CCC2	31.3*	11.7	x	1.4	-4.0	80.1*	64.9*
CCC(=O)Oc1ccc2c(C)cc(=O)oc2c1C	39.3*	1.7	-1.9	4.0	1.3	93.6*	95.0*
COc1ccc(Nc2c3ccccc3nc3ccccc23)cc1	10.5	1.8	5.0	7.5	-1.4	x	x
Cc1nc(CNS(=O)(=O)c2cccc(F)c2)cs1	-2.0	5.5	-0.1	-0.4	-1.7	x	x
CCCCn1c(=O)cc(C)n(-c2ccccc2)c1=O	0.3	-1.6	x	-3.7	1.0	x	x
C[C@@H]1CCCCO[C@@H](CN(C)C(=O)Cc2ccccc2)[C@@H](C)CN([C@@H](C)CO)C(=O)c2cc(NC(=O)Nc3ccc(F)cc3)ccc2O1	x	x	2.3	x	x	x	x
Cc1ccc(F)c(NC(=S)Nc2cccc3ccccc23)c1	46.0*	-46.3	-1.0	6.5	-2.8	55.2*	49.6*
CN1CC=C2C(C#N)=C(N)C(C#N)(C#N)C(c3ccsc3)C2C1 (stereo unspecified)	29.9*	9.6	-5.8	8.3	-1.6	79.2*	65.0*
CC(C)NC(=O)N(C)C[C@@H]1Oc2ccc(NS(=O)(=O)c3cccs3)cc2C(=O)N([C@H](C)CO)C[C@@H]1C	x	x	-1.9	x	x	x	x
COc1ccc(-c2ccc3c(c2)S(=O)(=O)c2cccc(C(=O)NCCOc4ccccc4)c2C3=O)cc1OC	51.8*	0.4	-0.9	11.2	-0.6	38.9*	29.4*
COc1ccc(-c2oc3ccc(N4CCOCC4)cc3c2/C=C/c2ccc(OC)c(OC)c2)cc1	36.2*	-2.2	-0.8	39.9*	-2.0	+	175.7*
Cc1cc(=O)oc2cc(OCCCC[n+]3ccccc3)ccc12	34.6*	-0.6	x	14.7	-1.4	168.6*	+
SMILES	FBA Mtb inh	Rv3671c inh	BioA inh	GDH-TPI counter-1	FadD28 binding	Mtb FBA confirm	GDH-TPI counter-2
CC(C)NC(=O)N1[C@H](CN(C)C(=O)c2cccnc2)[C@@H](c2ccccc2)[C@@H]1CO	x	x	2.8	x	x	x	x
COc1cccc(CN2[C@H](CO)[C@H]3c4ccccc4N(C(=O)c4ccncc4)C[C@H]32)c1	x	x	0.3	x	x	x	x
COc1ccc(/C=N/N=C2/NC(=O)C(CC(=O)O)S2)cc1OS(=O)(=O)c1ccccc1 (stereo unspecified)	-4.7	-0.7	-1.1	27.9	-3.8	x	x
Cn1cccc1/C=N/NC(=O)c1cccs1	0.1	-5.2	-0.3	26.2	-0.6	x	x
CCc1ccc2c(CN3CCN(Cc4ccccc4)CC3)cc(=O)oc2c1	2.0	-1.2	0.0	5.0	-1.1	x	x
COc1cc(-c2nc(-c3ccccc3)c(-c3ccc(F)cc3)[nH]2)cc2c1OCO2	30.7*	8.4	0.4	8.4	-0.2	102.7*	70.7*
COc1ccc2[nH]c3c(=O)n(N)c(C)nc3c2c1	106.0*	-51.5	-1.9	10.2	-1.4	157.2*	136.9*
CCOC(=O)c1c(C)nc2ncccn12	74.6*	1.2	-1.3	16.7	-0.8	37.4*	38.5*
Cc1c(C)c2ccc(OC(C)C(=O)NCCCN3CCOCC3)c(C)c2oc1=O (stereo unspecified)	32.1*	4.5	1.1	-0.5	0.1	73.7*	59.5*
CC1CCCCN1C(=S)Nc1ccc2nc3n(c(=O)c2c1)CCCCC3 (stereo unspecified)	29.9*	-7.2	5.8	5.2	0.1	44.8*	38.8*
CCCC1C2CN(C(C)C)CC=C2C(C#N)=C(N)C1(C#N)C#N (stereo unspecified)	45.8*	8.2	-15.7	15.7	-0.8	25.9	28.6*
CCc1ccccc1Cn1c(=O)oc2cccnc21	40.4*	7.1	x	-7.3	-3.0	41.4*	37.0*
COc1ccccc1-n1c(=O)[nH]c2c(C(N)=O)nc(-c3cccnc3)nc21	38.9*	1.9	1.2	28.2	-2.9	4.0	3.8
C[C@@H]1CN([C@H](C)CO)S(=O)(=O)c2ccc(Br)cc2O[C@@H]1CN(C)CC1CC1	x	x	1.0	x	x	x	x
Cc1cc(S(=O)(=O)NCc2ccc3c(c2)OCO3)ccc1F	87.3*	-11.4	0.7	6.6	-3.6	74.2*	96.4*
CCOc1cc(/C=N/NC(=O)CCCC(=O)NC2CCCCC2)ccc1O	55.7*	12.5	-1.9	12.4	-2.6	23.7	13.9*
CC(=O)Nc1ccc(S(=O)(=O)c2c(N)n(CCN3CCOCC3)c3nc4ccccc4nc23)cc1	59.9*	3.7	27.3	26.4	-4.5	169.9*	129.5*
O=C(NCc1nc2ccccc2[nH]1)c1cccs1	-0.5	3.4	-0.7	6.7	-0.8	x	x
CCCNC(=O)Nc1ccc2c(c1)OC[C@@H](C)N(Cc1ccccc1)C[C@@H](C)[C@@H](OC)CN(C)C2=O	x	x	2.2	x	x	x	x
COc1ccc(NC(=O)N2C[C@@H]3[C@H](c4ccccc42)[C@@H](CO)N3Cc2ccccn2)cc1	x	x	-0.6	x	x	x	x
C/C(=N/Nc1ncc(Br)cn1)c1ccc(Br)cc1	-0.2	-0.7	-1.2	7.4	-3.2	x	x
CC(C)NC(=O)N(C)C[C@H]1Oc2ccc(NC(=O)Nc3ccc(F)cc3)cc2CC(=O)N([C@@H](C)CO)C[C@H]1C	x	x	-2.1	x	x	x	x
O=C(Nc1ccc(Cl)cc1)c1cc2c(cc1O)[nH]c1ccccc12	107.0*	29.7	0.1	15.0	2.3	83.5*	71.3*
